Assay [1] can be described thus: P-glycoprotein substrates identified in KB-8-5-11 adenocarcinoma cell line, qHTS therapeutic library screen (AID 1346987). Further: nearly all actives have a fitted effect of over 65% in size. Further: potency means the concentration at half of the fitted maximal effect. In a few lines: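 Human cervical adenocarcinoma KB-8-5-11 cells, selected in colchicine to over-express P-gp and assayed without it, were exposed for 72 h to titrated compounds. An ATP-based luminescent viability signal gave AC50.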
A general note: Quantitative high-throughput screening tests each substance at several concentrations.

Assay [2] has as its target Cytochrome P450 2C9 (Homo sapiens) (UniProt P11712). Kind of assay: Cytochrome P450 family 2 subfamily C member 9 (CYP2C9) small molecule antagonists: luciferase biochemical (cell-free) qHTS assay (AID 1645842; active means well fitted curve in the direction sought with a large enough effect in the repeat runs; an effect the other way counts as inactive or inconclusive; further: potency means the concentration at half of the fitted maximal effect; nearly all actives have a fitted effect of over 55% in size). Summed up:
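P450-Glo CYP2C9 system: proluciferin substrate with enzyme in mix containing 0.4% BSA, 10 min at room temperature, then NADPH regeneration solution added and incubated 1 h at 37C. Detection reagent stopped reaction; luminescence read after 20 min as RLU.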

For another assay, the system named is HaCat. As to the kind of experiment: Cytotoxic Profiling of Annotated Libraries Using Quantitative High-Throughput Screening (AID 1296008). Further: nearly all actives have a fitted effect of over 60% in size. Further: potency means the concentration at half of the fitted maximal effect. On max response: on the % scale 0 is the no-effect control and ±100 the full control effect. Conditions: Five cell lines viability, CellTiter-Glo ATP luminescence, 48-72 h; max response: stronger effect = lower value. Summed up: (§1)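 Cytotoxicity was measured as CellTiter-Glo ATP luminescence, read after 10 min at room temperature. Compound treatment of the cells lasted 48 or 72 hr at 37 degrees Celsius in a qHTS format.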
A general note: Cellular ATP, detected with luciferase, serves as a proxy for viable cell number.

Assay [3] can be described thus: qHTS to identify inhibitors of the type 1 interferon - major histocompatibility complex class I in skeletal muscle: primary screen against the NCATS Mechanism Interrogation Plate v5.0 (MIPE) Libary (AID 1347411). Further: nearly all actives have a fitted effect of over 65% in size. Further: potency means the concentration at half of the fitted maximal effect.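 On activity change, negative = inhibition: plate controls were vehicle for no effect and reference inhibitor for full effect.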 In a few lines:
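IFN-beta-driven (4 ng/ml) HLA-B-HiBit expression in CRISPR-tagged C25cl48 myoblasts; compounds 11-pt, 1:3, max 46 uM, 24 hr exposure; lytic NanoLuc complementation luminescence.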

For the next assay, the system named is CAOV3. As to the kind of experiment: Primary qHTS to identify gynecologic anti-cancer compounds using libraries of approved drugs and bioactive compounds (AID 1345084). Further: nearly all actives have a fitted effect of over 55% in size. Further: potency means the concentration at half of the fitted maximal effect. As to conditions: Gynecologic cancer cell panel viability, ATPlite luminescence, 48 h; series mostly up to 57.5 µM. Summed up:
(§2)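 Five-concentration response, 48 h; readout is ATP-driven luciferase luminescence.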

In another assay the test system is SKOV3. Described as above. As to conditions: Gynecologic cancer cell panel viability, ATPlite luminescence, 48 h; series mostly up to 57.5 µM. Summed up: as §2
Assay [4] is described as follows: qHTS drug screen for cell cycle checkpoint inhibitors in PARPi-resistant BRCA-mutant ovarian cancer cell lines. (AID 1963452; calls by dose curve). As to conditions: PEO1/OlaR viability, CellTiter-Glo luminescence, 96 h, stronger effect = lower value. Summed up: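 PEO1, PEO4 and PEO1/OlaR ovarian cancer cells, 600 per well, exposed 96 h at 37C to a dilution series. Viability read by CellTiter-Glo luminescence, normalized to DMSO and empty wells; activity summarized as Z-AUC.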

In assay [5] the target is Cytochrome P450 2D6 (Homo sapiens) (UniProt P10635). Kind of assay: Cytochrome P450 family 2 subfamily D member 6 (CYP2D6) small molecule antagonists: luciferase biochemical (cell-free) qHTS assay (AID 1645840; active means well fitted curve in the direction sought with a large enough effect in the repeat runs; an effect the other way counts as inactive or inconclusive; further: potency means the concentration at half of the fitted maximal effect; nearly all actives have a fitted effect of over 55% in size). Summed up:
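P450-Glo CYP2D6 system: proluciferin substrate converted by enzyme to luciferin, read by luminescence proportional to activity. Enzyme-substrate mix with compound 10 min at room temperature, then NADPH regeneration 1 h before detection reagent.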

The subject of assay [6] is Zika virus NS2B-NS3 protease (unlinked complex). As to the kind of experiment: Primary screen GU Rhodamine qHTS for Zika virus inhibitors: Unlinked NS2B-NS3 protease assay (AID 1347159). Further: on the % scale 0 is the no-effect control and ±100 the full control effect; nearly all actives have a fitted effect of over 60% in size. In a few lines: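 Percent inhibition came from the 15-min rise in Rhodamine110 fluorescence (1.5 microM substrate, ~15% conversion), normalized to no-inhibitor and no-enzyme wells and Hill-fitted. Unlinked protease, 25 nM, pH 8.0 Tris buffer; compounds up to 114 microM, 15-min preincubation.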

For assay [7], the target named is Catechol O-methyltransferase (Homo sapiens) (UniProt P21964). Kind of assay: Confirmatory Screen for Target Class Profiling of Small Molecule Inhibitors of Methyltransferases (AID 1745852; calls by dose curve; further: potency means the concentration at half of the fitted maximal effect; on activity change, negative = inhibition: on the % scale 0 is the no-effect control and ±100 the full control effect). Conditions: MTase-Glo luminescence, SAH detection, recombinant enzyme; measured here: COMT max response; stronger effect = lower value.
Chain of Catechol O-methyltransferase (Homo sapiens) (P21964 whole entry, looked up): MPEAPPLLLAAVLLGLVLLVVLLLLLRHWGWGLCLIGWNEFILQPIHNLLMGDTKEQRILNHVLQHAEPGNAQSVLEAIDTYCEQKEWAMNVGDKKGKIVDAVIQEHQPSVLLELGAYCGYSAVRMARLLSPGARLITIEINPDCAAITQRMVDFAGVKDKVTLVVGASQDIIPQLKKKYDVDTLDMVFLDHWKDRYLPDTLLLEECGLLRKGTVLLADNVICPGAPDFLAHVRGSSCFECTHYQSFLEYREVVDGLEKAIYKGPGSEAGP
Assay [8] concerns the target Guanidinoacetate N-methyltransferase (Homo sapiens) (UniProt Q14353). Described as above. Conditions: activity change, negative = inhibition: at 57.3 µM (top of the series) unless noted.
The target of assay [9] is Nicotinamide N-methyltransferase (Homo sapiens) (UniProt P40261). Described as above. Conditions: MTase-Glo luminescence, SAH detection, recombinant enzyme; measured here: NNMT max response; stronger effect = lower value.
Chain of Nicotinamide N-methyltransferase (Homo sapiens) (P40261 whole entry, looked up): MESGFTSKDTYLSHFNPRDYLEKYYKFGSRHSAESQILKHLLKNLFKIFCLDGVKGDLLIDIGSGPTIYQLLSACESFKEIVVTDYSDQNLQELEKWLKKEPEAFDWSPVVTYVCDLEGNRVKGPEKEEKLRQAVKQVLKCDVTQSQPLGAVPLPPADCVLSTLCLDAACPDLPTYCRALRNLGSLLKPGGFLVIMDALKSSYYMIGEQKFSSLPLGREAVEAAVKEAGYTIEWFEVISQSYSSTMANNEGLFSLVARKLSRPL
Assay [10] deals with Phenylethanolamine N-methyltransferase (Homo sapiens) (UniProt P11086). The assay is described as above. As to conditions: MTase-Glo luminescence, SAH detection, recombinant enzyme; measured here: PNMT max response; stronger effect = lower value.
Chain of Phenylethanolamine N-methyltransferase (Homo sapiens) (P11086 whole entry, looked up): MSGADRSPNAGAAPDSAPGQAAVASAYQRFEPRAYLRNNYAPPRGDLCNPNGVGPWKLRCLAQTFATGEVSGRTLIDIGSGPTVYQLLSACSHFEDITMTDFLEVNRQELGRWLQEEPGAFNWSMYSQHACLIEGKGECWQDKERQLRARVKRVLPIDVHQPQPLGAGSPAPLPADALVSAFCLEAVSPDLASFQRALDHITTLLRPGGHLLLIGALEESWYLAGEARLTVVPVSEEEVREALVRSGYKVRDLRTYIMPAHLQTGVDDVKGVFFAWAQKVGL
A further assay relates to NIH3T3. Kind of assay: Cytotoxic Profiling of Annotated Libraries Using Quantitative High-Throughput Screening (AID 1296008). Further: nearly all actives have a fitted effect of over 60% in size. Further: potency means the concentration at half of the fitted maximal effect. On max response: on the % scale 0 is the no-effect control and ±100 the full control effect. Conditions: Five cell lines viability, CellTiter-Glo ATP luminescence, 48-72 h; max response: stronger effect = lower value. Summed up:
as §1

Inconclusive results are not listed. Activity calls are given as the source filed them. Unless noted, the call rests on the fitted dose curve; in most records, active means well fitted curve in the direction sought with a large enough effect; inconclusive means small, poorly fitted or top-dose-only effect, or another doubt; inactive means no such curve, though single readings can be large; an effect the other way counts as inactive or inconclusive.

This is an account of results in PubChem BioAssay (NCATS).

Chain of Cytochrome P450 2C9 (Homo sapiens) (P11712 whole entry, looked up): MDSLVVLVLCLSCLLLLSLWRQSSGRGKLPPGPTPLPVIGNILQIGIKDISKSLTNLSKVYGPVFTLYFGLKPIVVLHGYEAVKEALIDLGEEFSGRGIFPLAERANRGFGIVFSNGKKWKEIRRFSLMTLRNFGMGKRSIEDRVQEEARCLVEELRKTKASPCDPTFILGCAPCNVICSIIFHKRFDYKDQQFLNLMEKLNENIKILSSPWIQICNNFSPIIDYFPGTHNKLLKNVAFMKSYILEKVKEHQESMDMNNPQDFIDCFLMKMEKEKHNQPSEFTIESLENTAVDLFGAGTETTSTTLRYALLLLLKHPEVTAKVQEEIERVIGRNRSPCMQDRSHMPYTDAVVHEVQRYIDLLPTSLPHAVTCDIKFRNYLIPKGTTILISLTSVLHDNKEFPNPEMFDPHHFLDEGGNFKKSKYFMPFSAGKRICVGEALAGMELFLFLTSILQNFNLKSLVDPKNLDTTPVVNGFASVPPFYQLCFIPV
Chain of Cytochrome P450 2D6 (Homo sapiens) (P10635 whole entry, looked up): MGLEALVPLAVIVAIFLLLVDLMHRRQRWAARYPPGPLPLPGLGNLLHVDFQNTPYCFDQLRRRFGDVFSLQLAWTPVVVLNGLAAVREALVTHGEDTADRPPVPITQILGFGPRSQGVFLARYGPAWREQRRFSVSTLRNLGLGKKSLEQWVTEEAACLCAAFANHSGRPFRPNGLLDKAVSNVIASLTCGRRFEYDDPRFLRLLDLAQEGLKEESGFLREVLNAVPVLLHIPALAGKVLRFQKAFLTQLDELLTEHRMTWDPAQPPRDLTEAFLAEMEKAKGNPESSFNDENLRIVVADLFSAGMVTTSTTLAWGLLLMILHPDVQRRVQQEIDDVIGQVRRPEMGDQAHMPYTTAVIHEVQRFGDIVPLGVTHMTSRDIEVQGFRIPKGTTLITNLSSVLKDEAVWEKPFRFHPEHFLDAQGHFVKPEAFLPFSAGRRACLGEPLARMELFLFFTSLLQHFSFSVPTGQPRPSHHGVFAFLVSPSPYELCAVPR

For the compound `Cc1cc2nc(NCCCO)n(CC(=O)c3cc(C(C)(C)C)c(O)c(C(C)(C)C)c3)c2cc1C`, the Potency in [1] is 18.4 µM (active); in assay [2], 13.5 µM (active). Besides, the max response in the assay with HaCat was -19.8% (inactive).

Consider `COc1ccc(CNC(=O)Nc2ncc([N+](=O)[O-])s2)cc1`, for which the Potency was 23.1 µM (active) in [1], 18.6 µM (active) in assay [3] and 7.56 µM (active) in assay [2]. Further, the max response with HaCat is 3.95% (inactive). Besides, the Potency entry with CAOV3 and in the assay with SKOV3 was “inactive” throughout.

As for `Cc1nc2ccc(C(=O)N3CCC4(CC3)CC(=O)c3c(cnn3C(C)C)C4)cc2[nH]1`, the Potency entry in assay [3] is “inactive”. For the same compound, the Z-AUC is -0.421 (inactive) in assay [4], -0.389 in assay [4] (measured here: PEO1 parental Z-AUC) and -0.0398 in assay [4] (measured here: PEO4 Z-AUC). Moreover, the max response in the assay with HaCat is -28.8% (inactive).

`Cc1ccc(C(=O)N2CCN(c3ccc([N+](=O)[O-])cc3)CC2)cc1Cl`: the Potency in [2] is 16.9 µM (active). Also, the max response in the assay on HaCat was -12.6% (inactive). Further, in the assay with SKOV3, the Potency result is “inactive”.

Regarding `COc1cc2ncnc(Nc3ccc(Oc4ccccc4)cc3)c2cc1OC`, the Potency in assay [5] was 19 µM (active); in [2], 16.9 µM (active); in the assay with HaCat it was 7.31 µM (active); in the assay with CAOV3, 31.6 µM (active); in the assay on SKOV3, 28.2 µM (active).

For the compound `CCOC(=O)c1cccc(CNc2ccc(N(C)C(=O)Nc3ccccc3)cc2)c1`, the figures for the Potency (in assay [2]; in the assay with SKOV3) were 0.601 µM (active) and 14.1 µM (active), respectively. Moreover, the max response with HaCat was -23.2% (inactive). For the same compound, the Potency result in the assay on CAOV3 is “inactive”.

Regarding `CC1CCCC(SCC(O)C(=O)O)CC(=O)c2c(O)cc(O)cc2CC(=O)O1` (centres undefined), in the assay with HaCat, the max response was -1.3% (inactive). Moreover, in the assay with CAOV3, the Potency entry was “inactive”.

Take `COc1ccccc1NC(=O)Nc1ccc2ccccc2c1`: in the assay on HaCat, the max response is -10% (inactive). Moreover, the Potency result in the assay with CAOV3 and in the assay with SKOV3 was “inactive” in each case.

`CC(C)(C)c1ccc(CNC(=S)NCc2ccc(NS(C)(=O)=O)c(F)c2)cc1`: the Potency in [2] was 0.151 µM (active). Moreover, the max response in the assay with HaCat was -44.1% (inactive).

Consider `O=[N+]([O-])c1ccc(-[n+]2nc(-c3ccccc3)nn2-c2ccc(I)cc2)cc1`, for which the Potency in [1] was 18.4 µM (active); in assay [2] it was 19 µM (active); in [8], 21.5 µM (active). The Potency result (in assay [6]; in the assay on SKOV3) was “inactive” throughout. Besides, the activity in assay [7] is -47.4%; in assay [9], -39.3%; in assay [10], -49.2%. For the same compound, the max response with HaCat is -29.5% (inactive).

As to `CC1(C)CC23[C@@H]4CC(=O)[C@@H]2COC(=O)[C@@H]3CC[C@H]41`, the Potency result (in [6]; in the assay on CAOV3) was “inactive” each time. In addition, in the assay with HaCat, the max response is -1.08% (inactive).

Take `C=C1[C@@H](C)[C@H]2[C@H](Cc3c[nH]c4ccccc34)NC(=O)[C@]23C(=O)/C=C/C(=O)[C@H](O)/C(C)=C\[C@@H](C)C/C=C/[C@H]3[C@@H]1O`: the Potency entry (in assay [1]; in [6]; with CAOV3) was “inactive” each time. Moreover, the Potency with NIH3T3 is 3.55 µM (active).

Regarding `CN1CCN(C(=O)c2ccc(Nc3nccc(-c4cccs4)n3)cc2Cl)CC1`, the Potency was 18.4 µM (active) in assay [1], 21.3 µM (active) in [5] and 0.674 µM (active) in [2]. Also, the Potency entry (in [6]; with SKOV3) was “inactive” each time. Besides, the activity in [7] was -2.55%; in assay [9], -31.1%; in [10] it was -3.47%. Moreover, the activity change, negative = inhibition in [8] is 0%. In addition, the max response with HaCat was -21.8% (inactive).
